In PubChem BioAssay (NCI):
Compounds without any hit were thinned out: in the full panel of roughly 83,000, 20% have a hit.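 Cell lines were cultured in 96-well plates, exposed to a single compound concentration, and assessed for percent growth 48 hours later.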 Active and inactive are the calls of the source. How the source made its calls: active means growth percent below 10; inactive means the rest.

Columns and labels:
Test in all cases: NCI-60 one-dose screen, 48 h (100 = growth as untreated, 0 = no growth, -100 = all killed)
Details in all cases: 10 µM unless noted
NCI-H23 lung = system: NCI-H23 lung
NCI-H226 lung = system: NCI-H226 lung
NCI-H322M lung = system: NCI-H322M lung
HOP-62 NSCLC = system: HOP-62 NSCLC
NCI-H460 lung = system: NCI-H460 lung
HOP-92 NSCLC = system: HOP-92 NSCLC
NCI-H522 lung = system: NCI-H522 lung
A549/ATCC NSCLC = system: A549/ATCC NSCLC
786-0 renal = system: 786-0 renal
COLO 205 colon = system: COLO 205 colon
DU-145 prostate = system: DU-145 prostate
K-562 leukemia = system: K-562 leukemia
MALME-3M melanoma = system: MALME-3M melanoma
MDA-MB-231 breast = system: MDA-MB-231 breast
RXF 393 renal = system: RXF 393 renal
SF-268 CNS = system: SF-268 CNS
SF-539 CNS = system: SF-539 CNS
UACC-257 melanoma = system: UACC-257 melanoma
M14 melanoma = system: M14 melanoma
SF-295 CNS = system: SF-295 CNS

Measured: growth

COc1ccc(-c2cc(/C=C/C(=O)c3ccc(OC)c(OC)c3)[nH]n2)cc1
inactive: NCI-H23 lung 32.7% | NCI-H226 lung 50.9% | NCI-H322M lung 26.1% | HOP-92 NSCLC 66.6% | A549/ATCC NSCLC 29.2% | 786-0 renal 13% | COLO 205 colon 24.5% | MALME-3M melanoma 63.1% | MDA-MB-231 breast 28.8% | UACC-257 melanoma 73.9% | M14 melanoma 41.8%
active: HOP-62 NSCLC 8.64% | NCI-H460 lung -71.1% | NCI-H522 lung 1.47% | DU-145 prostate 0.792% | K-562 leukemia -29.8% | RXF 393 renal 8.62% | SF-268 CNS 7.76% | SF-539 CNS -50.7%

CN1CCN(c2nc(-c3cccc4ccccc34)nc3sc4c(c23)CCCCCC4)CC1
inactive: NCI-H23 lung 92.2% | NCI-H226 lung 74.4% | NCI-H322M lung 104% | HOP-62 NSCLC 75.4% | NCI-H460 lung 91.4% | NCI-H522 lung 88.7% | A549/ATCC NSCLC 95.5% | 786-0 renal 87.7% | COLO 205 colon 91.7% | DU-145 prostate 102% | K-562 leukemia 85.3% | MALME-3M melanoma 81.3% | MDA-MB-231 breast 61.8% | RXF 393 renal 60.9% | SF-268 CNS 82% | SF-539 CNS 86% | UACC-257 melanoma 94.4% | M14 melanoma 93.2%
active: HOP-92 NSCLC -0.421%

Oc1cc(/C=C/c2nc(N3CCOCC3)c3cc(Cl)c(Cl)cc3n2)cc(O)c1O
inactive: NCI-H23 lung 101% | NCI-H226 lung 85.8% | NCI-H322M lung 113% | HOP-62 NSCLC 97.2% | NCI-H460 lung 101% | HOP-92 NSCLC 102% | NCI-H522 lung 88.6% | A549/ATCC NSCLC 106% | 786-0 renal 95.7% | COLO 205 colon 108% | DU-145 prostate 104% | K-562 leukemia 81.5% | MALME-3M melanoma 107% | MDA-MB-231 breast 106% | RXF 393 renal 98.8% | SF-268 CNS 108% | SF-539 CNS 94.1% | UACC-257 melanoma 99.8% | M14 melanoma 102%

Cc1ccc(N(CC(=O)Nc2ccc(S(=O)(=O)N3CCC(N4CCCC4)CC3)cc2)S(=O)(=O)c2ccc(Cl)cc2)cc1
active: NCI-H460 lung -58.5% | 786-0 renal -70.5% | COLO 205 colon -60.5% | DU-145 prostate 9.76% | K-562 leukemia -44.9% | MALME-3M melanoma -81.2% | MDA-MB-231 breast -42.9% | RXF 393 renal -70.8% | SF-295 CNS -64.5% | SF-539 CNS -89.7% | M14 melanoma -68.8%
inactive: NCI-H23 lung 77.6% | NCI-H226 lung 64.7% | NCI-H322M lung 22.5% | HOP-62 NSCLC 67.6% | HOP-92 NSCLC 50.9% | NCI-H522 lung 44.2% | A549/ATCC NSCLC 20.2% | SF-268 CNS 34.8%

O=C1CCN2C(=O)Nc3ccccc3C2C1 (stereo not given)
inactive: NCI-H23 lung 101% | NCI-H226 lung 104% | NCI-H322M lung 95.8% | HOP-62 NSCLC 109% | NCI-H460 lung 100% | HOP-92 NSCLC 96.7% | NCI-H522 lung 100% | A549/ATCC NSCLC 101% | 786-0 renal 99.3% | COLO 205 colon 107% | DU-145 prostate 112% | K-562 leukemia 101% | MALME-3M melanoma 87.4% | MDA-MB-231 breast 93.5% | RXF 393 renal 112% | SF-268 CNS 110% | SF-295 CNS 97.5% | SF-539 CNS 95.5% | M14 melanoma 86.3%

CCCCCCCC(=O)SCC/C=C/[C@@H]1CC(=O)NCc2cccc(n2)CN(Cc2ccc(Cl)cc2)CC(=O)N[C@@H](C(C)C)C(=O)O1
inactive: NCI-H23 lung 19.5% | NCI-H226 lung 16.1% | NCI-H460 lung 11.9% | NCI-H522 lung 29.6% | 786-0 renal 14.4% | DU-145 prostate 20.6% | MALME-3M melanoma 25.1% | SF-268 CNS 18% | SF-539 CNS 14.7%
active: NCI-H322M lung 8.85% | HOP-62 NSCLC 8.04% | HOP-92 NSCLC -16.5% | A549/ATCC NSCLC 2.92% | COLO 205 colon -40.4% | K-562 leukemia 9.09% | MDA-MB-231 breast -1.33% | RXF 393 renal -20.4% | SF-295 CNS -68.2% | M14 melanoma 8.96%

COc1cccc(-c2nn(-c3ccccc3)cc2-c2ccnc(NCCCO)c2)c1
active: K-562 leukemia 8.63%
inactive: NCI-H23 lung 51.5% | NCI-H226 lung 69.2% | NCI-H322M lung 66% | HOP-62 NSCLC 27.1% | NCI-H460 lung 18.4% | HOP-92 NSCLC 41.8% | NCI-H522 lung 18% | A549/ATCC NSCLC 35.1% | 786-0 renal 48.7% | COLO 205 colon 11.2% | DU-145 prostate 63.8% | MALME-3M melanoma 51.4% | MDA-MB-231 breast 38.4% | RXF 393 renal 47.6% | SF-268 CNS 53.7% | SF-295 CNS 27.1% | SF-539 CNS 33.5% | M14 melanoma 12.8%

COc1ccccc1CNc1nc(N)nc2[nH]c3ccc(O)cc3c12
inactive: NCI-H23 lung 57.8% | NCI-H226 lung 92.6% | NCI-H322M lung 61.5% | HOP-62 NSCLC 37% | NCI-H460 lung 18.3% | HOP-92 NSCLC 34.1% | NCI-H522 lung 18.7% | A549/ATCC NSCLC 40.6% | 786-0 renal 83.2% | COLO 205 colon 33.6% | DU-145 prostate 91% | K-562 leukemia 11.1% | MALME-3M melanoma 53.6% | MDA-MB-231 breast 26.8% | RXF 393 renal 78% | SF-268 CNS 64.7% | SF-295 CNS 49.6% | SF-539 CNS 45.5% | M14 melanoma 10.5%

c1ccc2[nH]c(-c3ccc(Nc4nc(N5CCCCC5)nc(N5CCOCC5)n4)cc3)nc2c1
active: HOP-62 NSCLC -45.2% | NCI-H460 lung 0.809% | NCI-H522 lung 9.25% | 786-0 renal -57.3% | COLO 205 colon -61.3% | K-562 leukemia -6.74% | MALME-3M melanoma -50.2% | RXF 393 renal -56.1% | SF-295 CNS -51.4% | SF-539 CNS 7.95% | M14 melanoma -24.5%
inactive: NCI-H23 lung 19.7% | NCI-H226 lung 32.7% | NCI-H322M lung 35% | HOP-92 NSCLC 43.3% | A549/ATCC NSCLC 13.9% | DU-145 prostate 39% | MDA-MB-231 breast 23.1% | SF-268 CNS 33.8%

Cn1c2ccccc2c2c3c(c4c5cccnc5[nH]c4c21)C(=O)N(O)C3=O
inactive: NCI-H23 lung 15.1% | NCI-H226 lung 74.3% | NCI-H322M lung 62.6% | HOP-62 NSCLC 15.3% | NCI-H460 lung 14.7% | HOP-92 NSCLC 78.9% | NCI-H522 lung 47.6% | A549/ATCC NSCLC 62.3% | 786-0 renal 36.6% | COLO 205 colon 22.4% | DU-145 prostate 26.5% | K-562 leukemia 29.8% | MALME-3M melanoma 58.2% | MDA-MB-231 breast 68.8% | RXF 393 renal 59.5% | SF-268 CNS 38.2% | SF-295 CNS 37.6% | SF-539 CNS 16.6% | M14 melanoma 20.5%

CC(CNc1nc(Nc2ccc(Cl)c(Cl)c2)nc(C(Cl)(Cl)Cl)n1)N(C)C (stereo not given)
active: HOP-62 NSCLC -68.4% | NCI-H460 lung -63% | HOP-92 NSCLC -17.7% | NCI-H522 lung -86.8% | A549/ATCC NSCLC 4.96% | 786-0 renal -77.3% | COLO 205 colon -77.7% | DU-145 prostate 5.37% | K-562 leukemia -54% | MDA-MB-231 breast -62.6% | RXF 393 renal -24.3% | UACC-257 melanoma -8.37% | M14 melanoma -60.6%
inactive: NCI-H23 lung 14.2% | NCI-H226 lung 40.8% | NCI-H322M lung 27.6% | MALME-3M melanoma 15.6% | SF-268 CNS 11.5% | SF-539 CNS 16.3%

Clc1ccc(Cn2cc(-c3nc4ccc(Br)nc4n3Cc3ccc(Cl)cc3)c3cccnc32)cc1
inactive: NCI-H23 lung 65.9% | NCI-H226 lung 77.7% | NCI-H322M lung 81.1% | HOP-62 NSCLC 82.7% | NCI-H460 lung 97.4% | HOP-92 NSCLC 65.4% | NCI-H522 lung 70% | A549/ATCC NSCLC 95.9% | 786-0 renal 90.5% | COLO 205 colon 94.5% | DU-145 prostate 105% | K-562 leukemia 78.9% | MALME-3M melanoma 92.4% | MDA-MB-231 breast 53.1% | RXF 393 renal 83% | SF-268 CNS 89.2% | SF-295 CNS 83.9% | SF-539 CNS 86% | M14 melanoma 89.8%

CCc1ccccc1NC(=O)c1sc2nc3c(cc2c1N)CCCC3
inactive: NCI-H23 lung 52.7% | NCI-H226 lung 73.4% | NCI-H322M lung 74.9% | HOP-62 NSCLC 35.6% | NCI-H460 lung 20.6% | HOP-92 NSCLC 37.1% | NCI-H522 lung 15% | A549/ATCC NSCLC 36.7% | 786-0 renal 44.1% | COLO 205 colon 36% | DU-145 prostate 51.7% | K-562 leukemia 12.1% | MALME-3M melanoma 55.7% | MDA-MB-231 breast 51.3% | RXF 393 renal 49.8% | SF-268 CNS 49.2% | SF-295 CNS 29.6% | SF-539 CNS 13.9% | M14 melanoma 24.1%

COc1cc2[nH]c(C(=O)c3cc(OC)c(OC)c(OC)c3)c(N)c2cc1C#CCO
inactive: NCI-H23 lung 35.7% | NCI-H226 lung 27.9% | NCI-H322M lung 43.6% | HOP-62 NSCLC 28.3% | HOP-92 NSCLC 21.6% | A549/ATCC NSCLC 33% | 786-0 renal 40.8% | DU-145 prostate 12.2% | MALME-3M melanoma 31.7% | MDA-MB-231 breast 39% | SF-268 CNS 32.5% | UACC-257 melanoma 71.2%
active: NCI-H460 lung 7.9% | NCI-H522 lung -6.03% | COLO 205 colon -35.8% | K-562 leukemia 7.65% | RXF 393 renal 1.88% | SF-539 CNS -35% | M14 melanoma 7.42%

C=C1C(=O)O[C@H]2[C@H]1CC/C(Cn1cc(-c3ccc(OC)cc3)nn1)=C\CC[C@@]1(C)O[C@@H]21
inactive: NCI-H322M lung 88.7% | HOP-62 NSCLC 49.7% | NCI-H460 lung 87.6% | A549/ATCC NSCLC 57.3% | SF-268 CNS 12.7% | SF-295 CNS 88.8%
active: NCI-H23 lung 4.37% | NCI-H226 lung -44.1% | HOP-92 NSCLC -60.1% | NCI-H522 lung -78.7% | 786-0 renal -83.2% | COLO 205 colon -86% | DU-145 prostate -35% | K-562 leukemia -9.11% | MALME-3M melanoma -62.3% | MDA-MB-231 breast -12.3% | RXF 393 renal -63.6% | SF-539 CNS -16.6% | M14 melanoma -43.9%
